Source: PubChem (several laboratories)
PrP UTR inh = inhibition of PrP 5' UTR reporter expression; cell-based PrP 5' UTR mRNA reporter, plate reader; inhibition, % (concentration not given with the values); 340,000 tested, 0.35% active; in the data active = inhibition above about 52%; also: 0 = median of the neutral control wells
DUSP3 inh = blocks human VHR1 dual specificity phosphatase | inhibition, % at 13.3 µM | P51452 | recombinant VHR phosphatase, pNPP absorbance | 290,000 tested, 0.52% active; in the data active = inhibition above about 50%
Target sequence (P51452 whole entry, looked up): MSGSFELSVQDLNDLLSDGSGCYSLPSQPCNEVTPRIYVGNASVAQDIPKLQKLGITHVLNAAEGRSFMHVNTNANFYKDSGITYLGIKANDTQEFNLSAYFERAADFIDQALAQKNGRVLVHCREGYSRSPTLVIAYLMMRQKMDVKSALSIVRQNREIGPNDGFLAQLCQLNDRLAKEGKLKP
PrPC TRFRET = inhibitors of human cell surface prion protein PrPC; P04156; TR-FRET read-out; inhibition, % at 13.8 µM; 370,000 tested, 0.43% active; AID 720596; in the data active = inhibition above about 24%; also: 0% = median of the test wells and 100% = reference compound wells
MazF activator = increases E. coli MazEF RNase cleavage of RNA | 350,000 tested, 0.32% active | P0AE70 | AID 504720 | FAM/BHQ RNA-DNA oligo cleavage fluorescence, 5 h | activation, % at 20 µM; in the data active = activation above about 50%
Target sequence (P0AE70 whole entry, looked up): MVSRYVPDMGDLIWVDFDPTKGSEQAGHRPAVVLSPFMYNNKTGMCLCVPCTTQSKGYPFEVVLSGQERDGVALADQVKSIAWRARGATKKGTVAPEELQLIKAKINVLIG
3CLpro inhibitor = SARS-CoV 3CLpro protease inhibition; recombinant SARS-CoV 3CLpro, quenched FRET peptide cleavage; inhibition, % at 6 µM; 290,000 tested, 0.14% active; P0C6X7; in the data active = inhibition above about 12%
Mtb hypoxia rep = reduces hypoxia-regulated biosensor signal in M. tuberculosis; AID 1159583; fluorescence inhibition, % (no concentration beside the values); M. tuberculosis hypoxia-regulated fluorescent reporter, fluorescence; 300,000 tested, 0.1% active; in the data active = fluorescence inhibition mostly above about 23%, no sharp cut-off; inactive = mostly below about 17%
* hit, by the source's call. An excerpt weighted towards active compounds, which were near 1.5% of everything screened.

Cc1cc(O)c(NC(=O)c2cc([N+](=O)[O-])ccc2Cl)cc1C was read as PrP UTR inh -19.1, DUSP3 inh -9.6, PrPC TRFRET -18.8, MazF activator 3.4, 3CLpro inhibitor 6.8 and Mtb hypoxia rep 10.7.
Screening CCN(CC)c1ccc(/C=N/Nc2ccc(C)cc2)c(O)c1 returned PrP UTR inh -24.1, DUSP3 inh 7.8, PrPC TRFRET 25.2*, MazF activator 5.9 and 3CLpro inhibitor 1.7.
Screening O=C(C[n+]1ccc(C=NO)cc1)NCc1ccccc1 returned Mtb hypoxia rep -10.1.
`CC(C)Oc1ccc(CNC(=O)Cn2ccc3cc(S(=O)(=O)N4CCCC4)ccc32)cc1` gave PrP UTR inh -20.7, DUSP3 inh 52.9*, PrPC TRFRET -3.5, MazF activator 5.8, 3CLpro inhibitor 1.3 and Mtb hypoxia rep 10.3.
For COc1ccc(-c2cc(-c3nc4ccccn4c3NCc3ccccc3)ccc2OC)cc1 the results were PrP UTR inh 15.7, PrPC TRFRET 85.3* and MazF activator -13.0.
CC(=NNC(=O)c1nnn(-c2nonc2N)c1C(C)C)c1ccc2ccccc2c1 was read as Mtb hypoxia rep -8.2.
O=C(Cn1cnc2ccccc21)NN=Cc1ccco1 was read as Mtb hypoxia rep 4.5.
O=C(O)/C(=C\c1ccccc1OC(F)F)c1ccc(-c2ccccc2)cc1 was read as PrP UTR inh -9.1, DUSP3 inh -3.8, PrPC TRFRET -0.5, MazF activator 5.0, 3CLpro inhibitor 3.7 and Mtb hypoxia rep 14.5.
`Cc1[nH]c2ccc(C(=O)NCCCN3CCCCC3)cc2c1C` gave PrP UTR inh -0.5, DUSP3 inh 56.7*, PrPC TRFRET 1.7, MazF activator -18.1, 3CLpro inhibitor -0.7 and Mtb hypoxia rep -2.6.
Screening COc1ccc(/C=C/c2nc3sc4c(c3c(=O)o2)CCC4)cc1 returned PrP UTR inh -36.9, PrPC TRFRET 3.1, MazF activator active and 3CLpro inhibitor -2.7.
`CC(C)CCOC(=O)C[N+](C)(C)CCOC1CC2CCC1(C)C2(C)C` (stereo unspecified) gave PrP UTR inh -16.8, DUSP3 inh 29.8, PrPC TRFRET 14.7, MazF activator 21.4, 3CLpro inhibitor 6.7 and Mtb hypoxia rep 41.1*.
For Cc1nn(C)cc1CN(C)C(=O)c1ccc(OC2CCN(Cc3ccccn3)CC2)cc1 the results were PrP UTR inh -12.7, DUSP3 inh 22.8, PrPC TRFRET -4.5, MazF activator -2.3, 3CLpro inhibitor 2.0 and Mtb hypoxia rep 1.4.
For O=C(Nc1cccc(Cl)c1)c1cc(N=Nc2ccc([N+](=O)[O-])cc2Cl)ccc1O the results were PrP UTR inh -12.6, DUSP3 inh 35.5, PrPC TRFRET -4.0, MazF activator 2.1, 3CLpro inhibitor -0.3 and Mtb hypoxia rep 70.1*.
`Cc1ccc(-n2nc3cc(C)c(NC(=S)NC(=O)/C=C/c4ccco4)cc3n2)cc1` gave PrP UTR inh -26.3, DUSP3 inh 20.0, PrPC TRFRET 18.4, MazF activator -5.6, 3CLpro inhibitor 6.4 and Mtb hypoxia rep 1.2.
`COc1ccc(S(=O)(=O)N2CCC(C(=O)NCCC(=O)Nc3ccc(Cl)cc3)CC2)cc1` gave PrP UTR inh 1.7, DUSP3 inh 56.7*, PrPC TRFRET -5.1, MazF activator 54.8*, 3CLpro inhibitor -5.8 and Mtb hypoxia rep 0.9.
CCCCn1c(=O)c2c(nc3n2CCCN3Cc2ccccc2)n(C)c1=O was read as PrP UTR inh -5.1, DUSP3 inh 58.2*, PrPC TRFRET 3.2, MazF activator 4.0, 3CLpro inhibitor -0.4 and Mtb hypoxia rep 11.0.
`Cc1cccc(C=NNc2nncc3ccccc23)c1` gave Mtb hypoxia rep -5.1.
For O=C(NCCN1CCCCC1)Nc1ccc(Cl)cc1 the results were PrP UTR inh -5.1, DUSP3 inh 57.0*, PrPC TRFRET -2.8, MazF activator 11.3, 3CLpro inhibitor -1.5 and Mtb hypoxia rep 14.1.
CCc1nnc(NC(=O)CCc2ccc(C)o2)s1 was read as PrP UTR inh -22.4, DUSP3 inh 4.2, PrPC TRFRET 1.9, MazF activator 5.8, 3CLpro inhibitor 4.8 and Mtb hypoxia rep 6.2.
Screening c1ccc(-c2ccc(CN3CC4C(c5ccccc5)C5(c6ccccc6)CC4(C5)C3c3ccccc3)cc2)cc1 (stereo unspecified) returned Mtb hypoxia rep 2.8.
Screening O=C(CSc1nnnn1-c1ccccc1)N1CCCc2ccccc21 returned PrP UTR inh -22.2, DUSP3 inh 9.9, PrPC TRFRET -1.4, MazF activator -3.9 and 3CLpro inhibitor 6.6.
For Cc1cc(C(=O)NN=Cc2cccn2C)no1 the results were Mtb hypoxia rep 6.0.
For COc1cc(C(=O)NNC(=O)CCOc2ccccc2C)cc(OC)c1OC the results were PrP UTR inh -5.5, PrPC TRFRET -5.0, MazF activator 0.8 and Mtb hypoxia rep 5.1.
Screening CC(=O)Nc1ccc(N=Cc2nc(-c3ccc(C)cc3)oc2O)cc1 returned PrP UTR inh -15.1, DUSP3 inh -15.9, PrPC TRFRET -2.3, MazF activator 245.1*, 3CLpro inhibitor -6.1 and Mtb hypoxia rep 2.6.
For c1coc(-c2nc(-c3ccco3)c(-c3ccco3)nc2-c2ccco2)c1 the results were PrP UTR inh -8.5, DUSP3 inh 50.6*, PrPC TRFRET -10.9, MazF activator 6.0, 3CLpro inhibitor -0.8 and Mtb hypoxia rep 0.8.
`Cc1onc(-c2ccccc2Cl)c1C(=O)NC(=S)NCC(=O)c1ccccc1` gave PrP UTR inh -15.1, DUSP3 inh 57.4*, PrPC TRFRET 1.4, MazF activator 20.6, 3CLpro inhibitor -3.3 and Mtb hypoxia rep 10.1.
For CCCCN1C(=O)/C(=C/C=C2/CC(C)(C)CN2C)SC1=S the results were PrP UTR inh -35.2, DUSP3 inh -3.8, PrPC TRFRET -9.4, MazF activator 118.0*, 3CLpro inhibitor -1.8 and Mtb hypoxia rep 24.2.
For CCOc1ccc(C(=O)Nc2cccc3nsnc23)cc1[N+](=O)[O-] the results were PrP UTR inh -24.7, DUSP3 inh 56.4*, PrPC TRFRET -0.7, MazF activator -3.4, 3CLpro inhibitor 3.9 and Mtb hypoxia rep -11.5.
Screening CCN(CC)c1ccc(C=NNc2ccc([N+](=O)[O-])cn2)cc1 returned PrP UTR inh -108.8, PrPC TRFRET -2.9, MazF activator 75.5* and Mtb hypoxia rep 25.7.
Nc1nccc(-c2cccs2)n1 was read as PrP UTR inh -9.0, DUSP3 inh 5.5, PrPC TRFRET -2.4, MazF activator 0.5, 3CLpro inhibitor -1.9 and Mtb hypoxia rep 7.6.
Screening CN(C)c1ccc(C(C[N+](=O)[O-])c2c(N)n(C)c(=O)n(C)c2=O)c(F)c1C#N (stereo unspecified) returned PrP UTR inh -15.3, DUSP3 inh -6.7, PrPC TRFRET -11.3, MazF activator -9.8, 3CLpro inhibitor -6.0 and Mtb hypoxia rep 15.6.
